Data from PubChem BioAssay (NCI).
This is part of a sample that, as a whole, favours compounds with a hit. Of some 79,000 tested, about 15% had one in any assay. No stated cut-off is given here; in the data, active means growth inhibition above about 70%; inactive means the rest.

Experiments:
[1] = NCI Yeast Anticancer Drug Screen. Data for the rad50 strain (AID 155);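 further: 0% = growth of vehicle-only cultures of the same strain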; conditions: S. cerevisiae rad50 strain growth inhibition; at 50.0 µM; hits give high values
In short: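 Relative growth inhibition (compound vs vehicle) was measured in yeast with a defined repair-gene alteration.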

[2] = NCI Yeast Anticancer Drug Screen. Data for the mec2-1 strain (AID 157); conditions: S. cerevisiae mec2-1 strain, at 50.0 µM, hits give high values
In short: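 Each compound was tested on mec2-1 yeast, a strain altered in DNA damage repair or cell cycle control. Growth inhibition is reported relative to vehicle.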

[3] = NCI Yeast Anticancer Drug Screen. Data for the sgs1 mgt1 strain (AID 161);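 further: 0% = growth of cultures given vehicle only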; conditions: S. cerevisiae sgs1 mgt1 strain, at 50.0 µM, hits give high values
In short: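 Mutant yeast exposed to compound; growth scored against vehicle-only wells.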

[4] = NCI Yeast Anticancer Drug Screen. Data for the cln2 rad14 strain (AID 165);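 further: 0% = growth equal to vehicle treated cultures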; conditions: S. cerevisiae cln2 rad14 strain, at 50.0 µM, hits give high values
In short: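 Test compounds were added to cln2 rad14 yeast cultures; inhibition of growth was then determined by comparison with vehicle treatment.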

[5] = NCI Yeast Anticancer Drug Screen. Data for the bub3 strain (AID 167); conditions: S. cerevisiae bub3 mutant strain, at 50.0 µM, hits give high values
In short: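 Screening used yeast with an engineered genetic alteration affecting cell cycle control. Compound-exposed cultures were compared with vehicle cultures, and reduced growth was taken as inhibition.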

[6] = NCI Yeast Anticancer Drug Screen. Data for the mlh1 rad18 strain (AID 175); conditions: S. cerevisiae mlh1 rad18 strain growth inhibition; at 50.0 µM; hits give high values
In short: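 Inhibition values reflect reduced growth of mutant yeast versus vehicle-treated controls following compound exposure; the mutations affect DNA damage repair.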

Measured: growth inhibition

Oc1ccc(Cl)cc1Cc1cc(Cl)cc(Cc2cc(Cl)cc(Cc3cc(Cl)cc(Cc4cc(Cl)ccc4O)c3O)c2O)c1O
inactive: [1] -31.2% | [2] 0.5% | [3] -5.4% | [4] -16.6% | [5] -26% | [6] -27.1%

CCOC(=O)N/N=C(\CC)NO
inactive: [1] 2.45% | [2] 1.35% | [3] -7.7% | [4] -7% | [5] 12.8% | [6] 5.7%

CC1=Nc2c(C)noc2CC(c2ccccc2O)C1 (stereo unspecified)
inactive: [1] -1.5% | [2] -2.6% | [3] -2.05% | [4] 27.2% | [5] -15.8% | [6] -5.35%

CCOC(=O)c1nc2c(Cl)c3ncccc3cc2[nH]c1=O
inactive: [1] 20.6% | [2] 11.1% | [3] 20.8% | [4] -9.7% | [5] 16.1% | [6] 20.4%

c1ccc(C2CCOCO2)cc1 (stereo unspecified)
inactive: [1] 14.4% | [2] 15.7% | [3] 15.8% | [4] 12.2% | [5] 5.7% | [6] 24.2%

C=C(C)C(=O)O[C@@H]1C[C@@]2(C)O[C@@H]2C[C@H](O)/C(C)=C/[C@H]2OC(=O)C(=C)[C@@H]21
inactive: [1] -19.6% | [2] -33.1% | [3] -22.5% | [4] 0.35% | [5] -16.5% | [6] -43.1%

CC(=O)NCCCCCC(=O)N(C)C
inactive: [1] -32.6% | [2] -8.45% | [3] -16.8% | [4] -17.6% | [5] -3.3% | [6] -5.35%

CC(C)=C(OC(=O)c1ccccc1)C(C)(CC(C)(C)C)C(C)(C)C (stereo unspecified)
inactive: [1] 13.1% | [2] -55.3% | [3] -10.3% | [4] -100% | [5] -26.5% | [6] 19.4%

CCCS(=O)(=O)N1CC(C)OC(C)C1 (stereo unspecified)
inactive: [1] 2.35% | [2] -16.9% | [3] 3.5% | [4] -7.1% | [5] -10.7% | [6] 3.2%

CCOC(=O)c1c(NCCO)c(-c2ccccc2)c(=O)n2c1[nH]c1ccccc12
inactive: [1] 2.1% | [2] 6.6% | [3] 4.8% | [4] -1% | [5] -0.9% | [6] 14.9%

O=C(c1ccccc1)c1cccnc1
inactive: [1] -10.6% | [2] -18.3% | [3] -17.4% | [4] -25.1% | [5] -45.2% | [6] -35.4%

c1ccc2c[n+](CCCC[n+]3ccc4ccccc4c3)ccc2c1
inactive: [1] 46.5% | [2] 17.1% | [3] 22.4% | [4] 12.4% | [5] 41.8% | [6] 44.8%

Cc1nc(N)nc(C)c1N=Nc1cc(Br)ccc1Br
inactive: [1] 26.1% | [2] -14.1% | [3] -15.4% | [4] -13.7% | [5] 0.35% | [6] -7.6%

c1ccc(B2Nc3ccccc3O2)cc1
inactive: [1] 18.1% | [2] 7.05% | [3] 5.3% | [4] 18.4% | [5] 43% | [6] 39.5%

c1ccc(COc2ccc(CC3SCCCS3)cc2)cc1
inactive: [1] -30.5% | [2] -35.8% | [3] -10.4% | [4] 24.9% | [5] 16.6% | [6] -7.5%

COc1cccc(NC(=O)NCCN(C)c2ccccc2)c1
inactive: [1] -5.7% | [2] 38.5% | [3] 21.1% | [4] -17.2% | [5] 23.1% | [6] 27.2%

COc1c2c(c3ccccc3c1O)C1C=CC2C1 (stereo unspecified)
inactive: [1] 7.6% | [2] 7.6% | [3] -37.7% | [4] -5.25% | [5] 0.25% | [6] -16.3%

Cc1cc2nc3c(=O)[nH]c(=O)nc-3n(CCN(CCO)CCO)c2cc1Cl
inactive: [1] 58.9% | [2] 7.95% | [3] 48.3% | [4] 14.8% | [5] 1.55% | [6] 17.8%

NC(=O)C(F)(F)c1ccccc1
inactive: [1] 2.3% | [2] -12.8% | [3] 14.8% | [4] 10.1% | [5] 21.4% | [6] 9.8%

CC(C)C(=O)OCc1ccc(Cl)cc1
inactive: [1] 29.8% | [2] 38.3% | [3] 21.8% | [4] 12.1% | [5] 26.8% | [6] 17.4%

CCN(CC)C(=O)c1cc([N+](=O)[O-])c(=O)n2c1[nH]c1ccccc12
inactive: [1] -17.9% | [2] 6.8% | [3] -59.6% | [4] 23.1% | [5] -18.5% | [6] -5.85%

COc1ccc(OC)c2c(=O)cc(C)oc12
inactive: [1] -15.7% | [2] -7.8% | [3] -16.3% | [4] -3.4% | [5] -7.65% | [6] -10.4%

NC1C2C=CC(C2)C1C(=O)O (stereo unspecified)
inactive: [1] -0.65% | [2] -0.25% | [3] -50.4% | [4] 4% | [5] -26.6% | [6] -17.3%

CC1OC(OC2C(O)CC(OC3C(O)CC(OC4CCC5(C)C(CCC6C5CCC5(C)C(C7=CC(=O)OC7)CCC65O)C4)OC3C)OC2C)CC(O)C1O (stereo unspecified)
inactive: [1] 7.6% | [2] 2.4% | [3] -17.5% | [4] 16.8% | [5] 6.65% | [6] 27.2%

O=C(Cc1ccccc1)N/N=C(\C1=Nc2ccc([N+](=O)[O-])cc2NC1O)C(O)c1ccc([N+](=O)[O-])cc1 (stereo unspecified)
inactive: [1] 10% | [2] 9.6% | [3] 1.7% | [4] 18.2% | [5] 20.6% | [6] 18.2%

CCCC1=NC(C(F)(F)F)(C(F)(F)F)N=C(N2CCOCC2)O1
inactive: [1] 0.95% | [2] 7.25% | [3] -2.3% | [4] 4.55% | [5] 27.1% | [6] 1.45%

COc1cccc(CN(CC(=O)O)S(=O)(=O)c2ccc(C)cc2)c1
inactive: [1] -6.2% | [2] 11.3% | [3] -1% | [4] -46.6% | [5] -23.6% | [6] 6.85%

Clc1ccc(-c2nc(CSc3ccccn3)cs2)cc1
inactive: [1] 13.7% | [2] -12.4% | [3] 49.5% | [4] -22.2% | [5] 28.9% | [6] -6.8%

[Co+2].[NH-]C(Cc1ccc(O)cc1)C(=O)O.[NH-]C(Cc1ccc(O)cc1)C(=O)O (stereo unspecified)
inactive: [1] 56.5% | [2] 10.2% | [3] 5.8% | [4] 16.3% | [5] 16% | [6] 34%

C[n+]1ccc(NN)cc1
inactive: [1] -3.5% | [2] -15.8% | [3] 20.3% | [4] 12.6% | [5] 17.6% | [6] 4.4%

CN1N=C(c2ccccc2O)/C(=C/c2c(-c3ccccc3O)[nH]n(C)c2=O)C1=O
inactive: [1] 6.85% | [2] -0.55% | [3] -6.1% | [4] 0.75% | [5] 4.6% | [6] 31.9%

C=C1C(OC(C)=O)CC(OC(C)=O)C2(C)C(OC(C)=O)C(OC(C)=O)C3=C(C)C(OC(=O)/C=C/c4ccccc4)CC(C(OC(C)=O)C12)C3(C)C (stereo unspecified)
inactive: [1] 4.8% | [2] -12.1% | [3] 5.6% | [4] -4.75% | [5] 20.6% | [6] 15.6%

CCN(C(=S)Nc1cccc(C(F)(F)F)c1)c1ccccc1
inactive: [1] 38.1% | [2] 22.9% | [3] 49% | [4] 13.9% | [5] 41% | [6] 22.6%

CC1(C)OC2(CC1C1(C)C=CC(=O)O1)CC1C(O)(CCC34CC13C(=O)OC4c1ccoc1)O2 (stereo unspecified)
inactive: [1] 3.95% | [2] -17.3% | [3] 3.15% | [4] 6.2% | [5] -3.1% | [6] 10.2%

O=[N+]([O-])c1ccccc1N=N/C(Cc1ccccc1)=N\Nc1ccccc1
inactive: [1] 10.8% | [2] 19.9% | [3] -8.25% | [4] 11.6% | [5] -12.6% | [6] -17.8%

O=C(Nc1ccc(Br)cc1)Oc1ccc(Cl)cc1C(=O)c1ccccc1
inactive: [1] 38% | [2] 8.5% | [3] 19.1% | [4] 29.5% | [5] 41.8% | [6] 20.5%
